According to PubChem BioAssay (NCI):
The panel holds about 79,000 compounds, 15% with a hit somewhere; the sample as a whole holds those more often. Active and inactive are the calls of the source. Rule as the data show it: active = growth inhibition above about 70%; inactive = the rest.

Assay: NCI Yeast Anticancer Drug Screen. Data for the sgs1 mgt1 strain (AID 161);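 also: 0% = growth of cultures given vehicle only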
Details: S. cerevisiae sgs1 mgt1 strain, at 50.0 µM, active compounds read high
Procedure, shortened: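 Growth of a repair-deficient yeast mutant was monitored after compound treatment and expressed as inhibition relative to vehicle-treated cultures.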

| SMILES | growth inhibition |
| --- | --- |
| CC(Oc1ccccc1)C(=O)NNC(=O)OC(C)(C)C (stereo not drawn) | -10.7% (inactive) |
| CC(C)=CCc1ccc2c(c1)CCCN2C | -17.4% (inactive) |
| O=C(O)C(O)C(O)C(O)C(O)C(O)CO.[NH-]C1CCCCC1[NH-].[Pt+2] (stereo not drawn) | -30.4% (inactive) |
| COc1ccc(NC(=O)CC(=O)N/N=C(/C)c2cc3cc(N=Nc4ccccc4Cl)ccc3oc2=O)cc1 | 24.1% (inactive) |
| Cc1cc(C[C@H]2O[C@@H]3OC(C)(C)O[C@@H]3[C@H]3OC(C)(C)O[C@H]32)c2ccccc2n1 | 19.9% (inactive) |
| O=S1(=O)CC(N2CCCCC2)C=C(c2ccccc2)O1 (stereo not drawn) | 14.3% (inactive) |
| Cc1cc2sc(C)[n+](CCCOS(=O)(=O)[O-])c2cc1C | -40% (inactive) |
| COc1ccc(N)c(C(=O)CCNC(C)=O)c1 | -21.2% (inactive) |
| O=C(Nc1ccccc1Cl)c1ccccc1O | -3.2% (inactive) |
| C=C(C)C#CC(O)(C(=O)OC1CCN(C)CC1)C(C)C (stereo not drawn) | -21.1% (inactive) |
| O=[N+]([O-])c1ccc(-c2nnn(Cc3ccco3)c2N2CCCCC2)cc1 | 91.2% (active) |
| O=[N+]([O-])c1cc2no[n+]([O-])c2cc1N1CCOCC1 | 99.2% (active) |
| c1ccc2cc(N=NNc3ccc4ccccc4c3)ccc2c1 | 27.9% (inactive) |
| CCC(Nc1nncs1)Nc1nncs1 | 2.2% (inactive) |
| CC(=O)NC(Cc1ccc(C)cc1)C(=O)O (stereo not drawn) | 20.1% (inactive) |
| CSCCC(Nc1ncnc2nc[nH]c12)C(=O)O (stereo not drawn) | 3.6% (inactive) |
| CCOC(=O)c1c(-c2ccc([N+](=O)[O-])cc2)c(C#N)n(-c2ccccc2)c1C | 28.4% (inactive) |
| O=c1cc(CNC2CC3CCC2C3)[nH]c(=O)[nH]1 (stereo not drawn) | -4.25% (inactive) |
| CC1CN(C(=O)OCC23COC4(C)CCC(C)(OC2)N34)CC(C)O1 (stereo not drawn) | 6.9% (inactive) |
| CCOc1ccc(N=Cc2c3ccccc3nc3ccccc23)cc1 | -3.25% (inactive) |

| SMILES | growth inhibition |
| --- | --- |
| CC1(c2ccc(Cl)s2)NC(=O)NC1=O (stereo not drawn) | -6.45% (inactive) |
| CCC(O)C(O)(c1ccccc1)c1ccccc1 (stereo not drawn) | -8.8% (inactive) |
| CCCCCCCCCCCCCCCCCC(=O)c1ccc(OC)c(OC)c1 | -31.1% (inactive) |
| NC(Cc1c[nH]c2ccc([N+](=O)[O-])cc12)C(=O)O (stereo not drawn) | -24.8% (inactive) |
| COc1ccc2ncc(COC(=O)Nc3ccccc3)c(COC(=O)Nc3ccccc3)c2c1 | 11.8% (inactive) |
| CCCCC(C=O)(CC)CCC#N (stereo not drawn) | 46.3% (inactive) |
| NC(=S)NNCC(=O)CC(O)(C(F)(F)F)C(F)(F)Cl (stereo not drawn) | -21.6% (inactive) |
| C=C1C(=O)OC2C1CCC1(C)CC(Br)C(=O)C(C)C21 (stereo not drawn) | 13.9% (inactive) |
| COc1ccccc1N1C(Cl)C(=O)C1c1c[nH]c2ccccc12 (stereo not drawn) | -28.7% (inactive) |
| O=C(O)c1cc(C(=O)O)cc(N(CCO)CCO)c1 | -6.8% (inactive) |
| Cc1c(C=O)cc(-c2ccccc2)n1C | -4.85% (inactive) |
| CCOC(=O)c1[nH]n(-c2ccccc2)c(=O)c1C=NC(=S)c1cccnc1 | -29.2% (inactive) |
| O=C(O)c1ccc(-c2ccc(O)cc2)cc1 | 2% (inactive) |
| c1ccc(C2c3ccccc3-c3ncnc(N4CCCCC4)c32)cc1 (stereo not drawn) | 24.8% (inactive) |
| O=C1C=CC2(CC=CCC2)CC1 (stereo not drawn) | -1.6% (inactive) |
| COc1ccc(-c2nnc(-c3ccc(OC)cc3)nn2)cc1 | -7.1% (inactive) |
| O=[N+]([O-])c1ccc(-c2ccc(-c3ccccc3)cc2)cc1 | 5.35% (inactive) |
| O=C(O)c1ccc(C(=O)c2ccccc2)c(C(=O)O)c1 | -19.3% (inactive) |
| O=C(c1ccc(Cl)c(Cl)c1)N1CCCCC1 | 13.8% (inactive) |
| NC(CCC(=O)NC(CSSCCCCS(=O)O)C(=O)NCC(=O)O)C(=O)O (stereo not drawn) | 11.3% (inactive) |

Assay: NCI Yeast Anticancer Drug Screen. Data for the bub3 strain (AID 167)
Details: S. cerevisiae bub3 mutant strain, at 50.0 µM, active compounds read high
Procedure, shortened: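 Yeast carrying a defined mutation is treated with each compound, and growth is compared with that of vehicle-exposed cells to give inhibition.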

| SMILES | growth inhibition |
| --- | --- |
| CC(Oc1ccccc1)C(=O)NNC(=O)OC(C)(C)C (stereo not drawn) | -18.6% (inactive) |
| CC(C)=CCc1ccc2c(c1)CCCN2C | 20.9% (inactive) |
| O=C(O)C(O)C(O)C(O)C(O)C(O)CO.[NH-]C1CCCCC1[NH-].[Pt+2] (stereo not drawn) | 6.15% (inactive) |
| COc1ccc(NC(=O)CC(=O)N/N=C(/C)c2cc3cc(N=Nc4ccccc4Cl)ccc3oc2=O)cc1 | -11.8% (inactive) |
| Cc1cc(C[C@H]2O[C@@H]3OC(C)(C)O[C@@H]3[C@H]3OC(C)(C)O[C@H]32)c2ccccc2n1 | 9.1% (inactive) |
| O=S1(=O)CC(N2CCCCC2)C=C(c2ccccc2)O1 (stereo not drawn) | 12.7% (inactive) |
| Cc1cc2sc(C)[n+](CCCOS(=O)(=O)[O-])c2cc1C | -0.95% (inactive) |
| COc1ccc(N)c(C(=O)CCNC(C)=O)c1 | -26.6% (inactive) |
| O=C(Nc1ccccc1Cl)c1ccccc1O | -5% (inactive) |
| C=C(C)C#CC(O)(C(=O)OC1CCN(C)CC1)C(C)C (stereo not drawn) | 20.9% (inactive) |
| O=[N+]([O-])c1ccc(-c2nnn(Cc3ccco3)c2N2CCCCC2)cc1 | 95.7% (active) |
| O=[N+]([O-])c1cc2no[n+]([O-])c2cc1N1CCOCC1 | 99% (active) |
| c1ccc2cc(N=NNc3ccc4ccccc4c3)ccc2c1 | 47.5% (inactive) |
| CCC(Nc1nncs1)Nc1nncs1 | 2.95% (inactive) |
| CC(=O)NC(Cc1ccc(C)cc1)C(=O)O (stereo not drawn) | -3.05% (inactive) |
| CSCCC(Nc1ncnc2nc[nH]c12)C(=O)O (stereo not drawn) | 0.9% (inactive) |
| CCOC(=O)c1c(-c2ccc([N+](=O)[O-])cc2)c(C#N)n(-c2ccccc2)c1C | 45.1% (inactive) |
| CC1CN(C(=O)OCC23COC4(C)CCC(C)(OC2)N34)CC(C)O1 (stereo not drawn) | -0.7% (inactive) |
| CCOc1ccc(N=Cc2c3ccccc3nc3ccccc23)cc1 | 6.25% (inactive) |

| SMILES | growth inhibition |
| --- | --- |
| CC1(c2ccc(Cl)s2)NC(=O)NC1=O (stereo not drawn) | 1.9% (inactive) |
| CCC(O)C(O)(c1ccccc1)c1ccccc1 (stereo not drawn) | -1.2% (inactive) |
| CCCCCCCCCCCCCCCCCC(=O)c1ccc(OC)c(OC)c1 | -24.4% (inactive) |
| NC(Cc1c[nH]c2ccc([N+](=O)[O-])cc12)C(=O)O (stereo not drawn) | -48.6% (inactive) |
| COc1ccc2ncc(COC(=O)Nc3ccccc3)c(COC(=O)Nc3ccccc3)c2c1 | -7.4% (inactive) |
| CCCCC(C=O)(CC)CCC#N (stereo not drawn) | -16.1% (inactive) |
| NC(=S)NNCC(=O)CC(O)(C(F)(F)F)C(F)(F)Cl (stereo not drawn) | 21.4% (inactive) |
| COc1ccccc1N1C(Cl)C(=O)C1c1c[nH]c2ccccc12 (stereo not drawn) | -26.6% (inactive) |
| O=C(O)c1cc(C(=O)O)cc(N(CCO)CCO)c1 | 21.8% (inactive) |
| Cc1c(C=O)cc(-c2ccccc2)n1C | -7.1% (inactive) |
| CCOC(=O)c1[nH]n(-c2ccccc2)c(=O)c1C=NC(=S)c1cccnc1 | -24.9% (inactive) |
| O=C(O)c1ccc(-c2ccc(O)cc2)cc1 | -6.7% (inactive) |
| c1ccc(C2c3ccccc3-c3ncnc(N4CCCCC4)c32)cc1 (stereo not drawn) | -0.45% (inactive) |
| O=C1C=CC2(CC=CCC2)CC1 (stereo not drawn) | -11.8% (inactive) |
| COc1ccc(-c2nnc(-c3ccc(OC)cc3)nn2)cc1 | 4.2% (inactive) |
| O=[N+]([O-])c1ccc(-c2ccc(-c3ccccc3)cc2)cc1 | -10.7% (inactive) |
| O=C(O)c1ccc(C(=O)c2ccccc2)c(C(=O)O)c1 | -62.9% (inactive) |
| O=C(c1ccc(Cl)c(Cl)c1)N1CCCCC1 | -12.5% (inactive) |
| NC(CCC(=O)NC(CSSCCCCS(=O)O)C(=O)NCC(=O)O)C(=O)O (stereo not drawn) | 14.2% (inactive) |
